# Sampled rows, rich in hits. Any-hit rate of the full collection: about 5.4%.
# Sm TGR block: qHTS Assay for the Inhibitors of Schistosoma Mansoni Peroxiredoxins | Schistosoma mansoni thioredoxin glutathione reductase (TGR), Q962Y6 | purified TGR, DTNB reduction, TNB absorbance 405 nm | Potency, µM (titrated, usually from 114 µM), for the others: at the top dose activity change, negative = inhibition, usual class: inhibitors | AID 485364, 2010 | 360,000 tested, 3% active; active means well fitted inhibition curve with a large enough effect; inconclusive means small, poorly fitted or top-dose-only effect; inactive means no such curve, though single readings can be large or run the other way; further: nearly all actives have a fitted effect of over 60% in size
#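 Kinetic colorimetric format: TGR-catalysed, NADPH-driven DTNB reduction monitored via TNB absorbance. Enzyme dispensed at 20 nM; compound exposure 15 min at room temperature before reaction start.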
# LASV entry inh: qHTS for Inhibitors of binding or entry into cells for Lassa Virus. Lassa virus pseudotype entry inhibition, cell reporter. Potency, µM (top dose mostly 37.9 µM), inactives show top-dose activity change, negative = inhibition, usual class: inhibitors. 300,000 tested, 1.2% active; calls by dose curve; tested in HEK293 cells; further: nearly all actives have a fitted effect of over 50% in size
# Vaccinia Venus: qHTS for Stage-Specific Inhibitors of Vaccinia Orthopoxvirus: Venus Reporter Primary qHTS; Vaccinia virus Venus reporter expression, fluorescence; Potency, µM (titrated, usually from 36.5 µM), for the others: top-dose activity change, negative = inhibition, usual class: inhibitors; 330,000 tested, 0.46% active; AID 720580, 2013; calls by dose curve; tested in A549 cells; further: nearly all actives have a fitted effect of over 30% in size
# Vaccinia mCherry: qHTS for Stage-Specific Inhibitors of Vaccinia Orthopoxvirus: mCherry Reporter Primary qHTS | Vaccinia virus mCherry reporter infection, fluorescence | Potency, µM (titrated, usually from 36.5 µM), for inactives: top-dose activity change, negative = inhibition, most hits filed as inhibitors | 310,000 tested, 0.63% active | AID 720579, 2013; calls by dose curve; tested in A549 cells; further: nearly all actives have a fitted effect of over 35% in size
# MARV entry inh: qHTS for inhibitors of binding or entry into cells for Marburg Virus | Marburg virus pseudotyped entry inhibition, cell reporter | Potency, µM (titrated, usually from 37.8 µM), inactives show at the highest dose activity change, negative = inhibition, actives largely listed as inhibitors | 300,000 tested, 1.8% active; calls by dose curve; tested in HEK293 cells
# FMDV antiviral: High Throughput Screening for Foot and Mouth Disease Virus Antivirals; FMDV antiviral cell-based qHTS; Potency, µM (highest dose often 57.9 µM), inactives show top-dose activity change, negative = inhibition, hits mostly inhibitors; 410,000 tested, 1.2% active; calls by dose curve; tested in HEK293T cells; further: read-out not given here; nearly all actives have a fitted effect of over 45% in size
# Active calls of the source: *; i = inactive; u = inconclusive; x = no result shown; ! = not active in a repeat; [ ] = remark or other dose. On the % scale 0 is the no-effect control and ±100 the full control effect; potency means the concentration at half of the fitted maximal effect.
SMILES,Sm TGR block,LASV entry inh,Vaccinia Venus,Vaccinia mCherry,MARV entry inh,FMDV antiviral
CC(=O)NN1C(=O)c2ccccc2NC1c1ccc([N+](=O)[O-])o1 (centres undefined),39.8µM*,x,x,x,x,-18.6%
CSc1ccccc1NC(=O)CN(C)Cc1ccc(Br)cc1,-0.8%,-22.9%,-3.6%,-8.0%,1.0%,u
Cc1ccc(-c2nc(CS(=O)CC(=O)NC3CC3)c(C)o2)cc1 (centres undefined),u,x,x,x,x,6.5%
O=S(=O)(CCN1CCN(c2ccccc2O)CC1)c1ccc(Cl)cc1,x,x,u,u,x,-28.6%
COCCNC(=O)/C(C#N)=C/c1cccc(NC(=O)c2ccccc2Cl)c1,-5.9%,14.2%,1.5%,-1.4%,-1.1%,0.0%
COCCNC(=O)Cn1c(=O)n(-c2ccc(C)c(C)c2)c(=O)c2c3c(sc21)CCCCC3,0.5%,-25.3%[46.1 µM],-8.8%,-3.3%,-8.9%[46.1 µM],-3.6%
COc1ccc(NC(=O)C#Cc2ccccc2)cc1OC,-33.5%,-8.6%[46.1 µM],u,u,u,12.2%
COC(=O)C1CCCCN1C(=O)c1cc(COc2cccc3cnccc23)on1 (centres undefined),-30.0%,x,x,x,x,x
CCOC(=O)c1sc2nc3n(c(=O)c2c1C)CCC(C)CC3 (centres undefined),-2.1%,-3.1%,0.0%,i,4.1%,x
O=C(O)c1ccc(S(=O)(=O)Nc2ccc3c(c2)OCCO3)cc1,31.6µM*,-0.8%,-5.7%,i,u,7.8%
COc1ccc(COC(=O)N/C=C/c2ccco2)cc1,u,1.16µM*,1.3%,i,2.4%[46.1 µM],10.3%
CN1CCN(c2ccc(-c3cc(O)c4ncccc4c3)cc2)CC1,-4.4%,x,x,x,x,x
COc1ccc(NC(=O)C(CCCCNC(=O)OC(C)(C)C)NC(=O)OCc2ccccc2)cc1 (centres undefined),-10.5%,2.06µM*,-10.7%,-6.5%,9.7%,-28.5%
CCOc1ccccc1NC1(c2ccccc2)C(=O)c2ccccc2C1=O,9.5%,-0.8%[46.1 µM],-0.4%,-1.8%,x,6.1%
CC(=O)c1cccc(OCc2cc(C(=O)N(C)CCC3CCOCC3)no2)c1,2.24µM*,x,x,x,x,22.7%
CN1CCN(c2ccc(NC(=O)c3ccc([N+](=O)[O-])o3)cc2Cl)CC1,u,u,u,12.6µM*,11.2µM*,0.0%
COC(=O)N[C@@H](c1cccc(C)c1)[C@]1(C(C)=O)CCCC1=O,x,x,x,x,3.1%[14.2 µM],x
S=C(NCc1ccccn1)Nc1cccc(Cl)c1,-20.7%,0.8%,-4.8%,-15.7%,0.2%,95.3%
COc1ccc(C(=O)Nn2c(SCC(=O)NCc3ccccc3)nc3ccccc3c2=O)cc1,-20.8%,u,x,x,u,u
CCOC(=O)c1ccc(N2CCN(c3cc(Cl)ccc3C)CC2)c(NC(=O)Nc2ccc(OCC)cc2)c1,-3.0%,-0.8%[46.1 µM],-11.8%,-0.4%,x,-14.7%
CCN1CCOC(=O)C1CC(=O)Nc1cc(C)ccc1OC (centres undefined),17.8µM*,16.4%[46.1 µM],-7.9%,-5.3%,-0.5%[46.1 µM],-18.6%
O=C(O[C@H]1[C@H](Cc2ccccc2)NS(=O)(=O)[C@H]2CC3C=C[C@]12O3)c1ccc(Br)cc1,x,x,-21.7%,-2.8%,x,x
CCCCN(C(=O)CCC(=O)O)C1CC(=O)N(c2ccc(OCCC)cc2)C1=O (centres undefined),-14.0%,4.9%,-11.4%,x,3.9%,-19.0%
CCOc1ccc(OCC)c(NC(=O)c2nnn(CC(=O)Nc3ccc(C)cc3C)c2N)c1,6.3%,12.2%[46.1 µM],-6.8%,-8.2%,6.6%[46.1 µM],-18.1%
COc1ccc(NC(=O)c2ccc([N+](=O)[O-])o2)cc1,u,-5.5%[46.1 µM],u,u,11.2µM*,6.9%
SMILES,Sm TGR block,LASV entry inh,Vaccinia Venus,Vaccinia mCherry,MARV entry inh,FMDV antiviral
COC(=O)C1=CN(c2cccc(C)c2)C=C(C(=O)OC)C1c1cc(OC)c(O)c([N+](=O)[O-])c1,2.5%,4.11µM*,x,x,u,-13.0%
CCOC(=O)c1ccccc1NC(=O)N1CCn2c(C)ccc2C1CC (centres undefined),7.08µM*,-6.9%,-4.8%,x,u,u
O=C(NC(=S)NNC(=O)c1cccs1)c1ccccc1,50.1µM*,x,x,x,x,8.5%
S=C(Nc1ccccc1Cl)N1CCC(c2ccccc2)C1 (centres undefined),-0.9%,1.4%,-3.5%,10.1%,19.8%[46.1 µM],29.6%
Cc1cccc(CNC(=O)CN2C(=O)CCn3nc(-c4cn(C)c5ccccc45)cc32)c1,4.0%,-6.0%[46.1 µM],-4.5%,-14.2%,x,-11.0%
Cc1csc2nc(-c3cccc(NC(=O)C(C)C)c3)cn12,2.2%,5.5%[46.1 µM],-11.1%[7.34 µM],-18.3%[7.34 µM],x,-5.0%
CCCCCN1C(=O)c2ccccc2[C@@]2(C(=O)OCC)Cc3cc(OC)ccc3[C@@H]12,x,x,u,u,x,10µM*
C=CCN1CC[C@]23c4c5ccc(O)c4O[C@H]2C(=O)CC[C@@]3(O)[C@H]1C5,44.7µM*!,x,-10.6%,-10.8%,x,-19.7%
CCc1ccc(/C=C/C(=O)c2c(C)cc(C)[nH]c2=O)cc1,u,u,u,x,u,28.2µM*
O=C1c2ccccc2C(=O)N1/N=C/c1ccc(O)c(O)c1O,50.1µM*,-0.3%,12.0%,-2.0%,-13.0%[46.1 µM],8.3%
Cc1oc(-c2cccs2)nc1CS(=O)CC(=O)NCCCOC(C)C (centres undefined),14.1µM*,2.0%,x,x,15.5%,-1.3%
CCCCCC(=O)N1C[C@@H](O)[C@H](n2cc(-c3ccc(F)cc3)nn2)C[C@H]1c1ccc(C)cc1,x,8.6%[46.1 µM],x,x,x,x
Cc1ccc(C(=O)NNC(=O)CSc2nnc3c(n2)[nH]c2ccc(F)cc23)cc1,-14.8%,-2.5%,x,x,-0.3%,11.1%
CCC1CCCCN1CCCNC(=O)c1c(C)oc2ncn(CC(C)C)c(=O)c12 (centres undefined),-2.7%,u,-10.7%,i,x,14.0%
O=C(NN=Cc1cccc(O)c1O)c1ccccc1,x,x,u,10µM*,x,11.7%
Cc1ccccc1NC(=O)C1Cc2ccccc2CN1C(=O)c1ccco1 (centres undefined),11.2µM*,27.2%,-6.5%,-1.3%,7.3%,26.6%
COc1ccc([N+](=O)[O-])cc1NC(=S)Nc1ccccc1,28.2µM*,9.1%,-11.7%,x,5.3%,-23.7%
CNC(=O)c1ccsc1NC(=O)c1ccc(S(=O)(=O)N2CCCc3ccccc32)cc1,-1.7%,16.4µM*,u,u,u,u
